# Results: PubChem BioAssay (EPA / NIEHS)
# Results filed as inconclusive are left out. Activity calls are given as the source filed them. Rule for the calls, unless noted: active = hit-call score of the fitted dose curve at least 0.9, where 1 is the maximum; inconclusive = response in the unintended direction; inactive = score below 0.9.
# Tests used:
# [1] = biological target: human CYP4F12, CYP4F12 (gene 66002) (UniProt Q9HCS2); experiment: NVS_ADME_hCYP4F12: NovaScreen (NVS) CYP450-related Enzyme Activity (ADME) Assay for human CYP4F12 (AID 2283111)
# Chain of human CYP4F12, CYP4F12 (gene 66002) (Q9HCS2 whole entry, looked up): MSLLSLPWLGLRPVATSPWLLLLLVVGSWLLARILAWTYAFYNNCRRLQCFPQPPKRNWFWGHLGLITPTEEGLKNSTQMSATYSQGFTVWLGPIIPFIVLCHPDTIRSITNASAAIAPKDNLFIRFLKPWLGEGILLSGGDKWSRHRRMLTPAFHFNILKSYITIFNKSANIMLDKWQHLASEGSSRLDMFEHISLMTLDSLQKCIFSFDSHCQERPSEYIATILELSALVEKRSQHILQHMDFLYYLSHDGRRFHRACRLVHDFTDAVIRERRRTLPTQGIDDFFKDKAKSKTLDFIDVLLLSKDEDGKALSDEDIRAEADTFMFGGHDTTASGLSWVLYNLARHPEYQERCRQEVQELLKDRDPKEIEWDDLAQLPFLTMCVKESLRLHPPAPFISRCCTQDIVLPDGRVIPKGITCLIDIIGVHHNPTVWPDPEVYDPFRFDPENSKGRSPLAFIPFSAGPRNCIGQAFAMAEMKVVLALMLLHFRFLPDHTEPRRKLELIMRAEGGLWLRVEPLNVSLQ
# Outline: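 Cell-free fluorescence assay of recombinant human CYP4F12 activity on a specific substrate, read 0.5 h after dosing. Primary screen in duplicate at 10 uM, then concentration series for actives; loss of signal fitted against acetonitrile negative control.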
# [2] = biological target: human Acetylcholinesterase (AChE), ACHE (gene 43) (UniProt P22303); experiment: NVS_ENZ_hAChE: NovaScreen (NVS) Enzymatic Assay for human Acetylcholinesterase (AChE) (AID 2283129)
# Chain of human Acetylcholinesterase (AChE), ACHE (gene 43) (P22303 whole entry, looked up): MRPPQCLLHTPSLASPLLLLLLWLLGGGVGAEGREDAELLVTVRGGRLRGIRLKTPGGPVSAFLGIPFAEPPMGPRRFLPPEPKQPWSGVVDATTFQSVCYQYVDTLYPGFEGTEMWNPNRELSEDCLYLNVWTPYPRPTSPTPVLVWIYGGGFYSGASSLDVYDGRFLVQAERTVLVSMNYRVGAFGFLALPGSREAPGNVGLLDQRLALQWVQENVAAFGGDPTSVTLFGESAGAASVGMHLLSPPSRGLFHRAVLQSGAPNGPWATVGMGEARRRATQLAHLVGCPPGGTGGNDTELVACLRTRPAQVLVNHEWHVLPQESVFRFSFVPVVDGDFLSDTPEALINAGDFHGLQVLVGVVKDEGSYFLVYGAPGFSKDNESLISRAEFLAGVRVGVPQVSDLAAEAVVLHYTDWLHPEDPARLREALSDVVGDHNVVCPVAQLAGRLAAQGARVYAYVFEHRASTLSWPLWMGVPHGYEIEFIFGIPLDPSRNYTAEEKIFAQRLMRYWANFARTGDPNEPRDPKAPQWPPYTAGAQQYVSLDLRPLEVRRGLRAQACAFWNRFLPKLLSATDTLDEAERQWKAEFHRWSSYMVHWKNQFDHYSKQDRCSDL
# Outline: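 Cell-free colorimetric enzyme-activity assay; compounds read 0.33 hour after dosing, loss of signal vs DMSO baseline. Primary screen in duplicate at 25 uM single concentration, with active compounds retested in concentration series.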
# [3] = biological target: human AMP-activated Protein Kinase, alpha 1 (AMPKa1), PRKAA1 (gene 5562) (UniProt Q13131); experiment: NVS_ENZ_hAMPKa1: NovaScreen (NVS) Enzymatic Assay for human AMP-activated Protein Kinase, alpha 1 (AMPKa1) (AID 2283130)
# Chain of human AMP-activated Protein Kinase, alpha 1 (AMPKa1), PRKAA1 (gene 5562) (Q13131 whole entry, looked up): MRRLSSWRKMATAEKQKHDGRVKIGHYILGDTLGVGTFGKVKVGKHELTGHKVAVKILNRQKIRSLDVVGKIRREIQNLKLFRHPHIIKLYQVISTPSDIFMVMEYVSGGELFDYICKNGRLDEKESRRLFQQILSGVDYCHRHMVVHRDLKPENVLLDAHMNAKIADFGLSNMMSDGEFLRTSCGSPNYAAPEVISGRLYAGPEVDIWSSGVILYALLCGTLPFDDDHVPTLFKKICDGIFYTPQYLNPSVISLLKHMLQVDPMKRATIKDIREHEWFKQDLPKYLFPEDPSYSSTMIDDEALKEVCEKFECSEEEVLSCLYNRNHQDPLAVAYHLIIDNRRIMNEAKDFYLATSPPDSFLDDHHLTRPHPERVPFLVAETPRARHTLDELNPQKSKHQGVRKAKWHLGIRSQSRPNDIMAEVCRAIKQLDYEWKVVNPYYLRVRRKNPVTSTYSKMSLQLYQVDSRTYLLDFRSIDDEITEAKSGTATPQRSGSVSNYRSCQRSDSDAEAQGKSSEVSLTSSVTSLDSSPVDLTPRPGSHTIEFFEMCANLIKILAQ
# Outline: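 Recombinant human AMPKα1 activity was measured cell-free by fluorescent substrate conversion with electrophoretic mobility-shift separation, 1 h after dosing. Duplicate single-point screening was at 25 uM; actives (≥30% inhibition) were retested in concentration-response up to 50 uM.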
# [4] = biological target: human Fibroblast Growth Factor Receptor 1 (FGFR1), FGFR1 (gene 2260) (UniProt P11362); experiment: NVS_ENZ_hFGFR1: NovaScreen (NVS) Enzymatic Assay for human Fibroblast Growth Factor Receptor 1 (FGFR1) (AID 2283159)
# Chain of human Fibroblast Growth Factor Receptor 1 (FGFR1), FGFR1 (gene 2260) (P11362 whole entry, looked up): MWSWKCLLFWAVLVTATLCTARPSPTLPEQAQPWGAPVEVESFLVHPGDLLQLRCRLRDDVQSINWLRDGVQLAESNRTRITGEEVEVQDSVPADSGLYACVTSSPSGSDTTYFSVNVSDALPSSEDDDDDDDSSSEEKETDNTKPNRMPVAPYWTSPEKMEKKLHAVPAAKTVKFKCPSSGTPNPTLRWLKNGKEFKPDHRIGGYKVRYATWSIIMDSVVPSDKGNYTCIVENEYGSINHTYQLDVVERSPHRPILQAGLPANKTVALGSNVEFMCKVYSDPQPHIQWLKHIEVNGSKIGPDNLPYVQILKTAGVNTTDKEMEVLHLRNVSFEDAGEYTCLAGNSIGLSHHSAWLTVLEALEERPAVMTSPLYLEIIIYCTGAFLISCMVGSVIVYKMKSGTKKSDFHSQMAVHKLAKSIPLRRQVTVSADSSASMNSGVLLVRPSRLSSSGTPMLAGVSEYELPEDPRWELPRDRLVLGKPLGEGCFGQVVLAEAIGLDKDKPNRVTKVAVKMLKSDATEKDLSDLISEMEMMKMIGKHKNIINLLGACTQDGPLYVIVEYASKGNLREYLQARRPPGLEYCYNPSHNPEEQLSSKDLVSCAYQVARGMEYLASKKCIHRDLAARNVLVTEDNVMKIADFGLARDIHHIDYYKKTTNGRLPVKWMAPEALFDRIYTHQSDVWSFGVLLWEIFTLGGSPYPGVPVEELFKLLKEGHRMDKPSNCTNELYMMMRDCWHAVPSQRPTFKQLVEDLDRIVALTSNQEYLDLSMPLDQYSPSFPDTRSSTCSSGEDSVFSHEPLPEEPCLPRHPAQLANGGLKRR
# Outline: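 Cell-free recombinant kinase with fluorescent substrate, product separated by electrophoretic mobility shift; read 1 hour after dosing, loss of signal relative to DMSO. Initial screen in duplicate at 25 uM, actives followed in concentration series.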
# [5] = biological target: human Tyrosine Protein Kinase Receptor Tie-2 (Tie2), TEK (gene 7010) (UniProt Q02763); experiment: NVS_ENZ_hTie2: NovaScreen (NVS) Enzymatic Assay for human Tyrosine Protein Kinase Receptor Tie-2 (Tie2) (AID 2283225)
# Chain of human Tyrosine Protein Kinase Receptor Tie-2 (Tie2), TEK (gene 7010) (Q02763 whole entry, looked up): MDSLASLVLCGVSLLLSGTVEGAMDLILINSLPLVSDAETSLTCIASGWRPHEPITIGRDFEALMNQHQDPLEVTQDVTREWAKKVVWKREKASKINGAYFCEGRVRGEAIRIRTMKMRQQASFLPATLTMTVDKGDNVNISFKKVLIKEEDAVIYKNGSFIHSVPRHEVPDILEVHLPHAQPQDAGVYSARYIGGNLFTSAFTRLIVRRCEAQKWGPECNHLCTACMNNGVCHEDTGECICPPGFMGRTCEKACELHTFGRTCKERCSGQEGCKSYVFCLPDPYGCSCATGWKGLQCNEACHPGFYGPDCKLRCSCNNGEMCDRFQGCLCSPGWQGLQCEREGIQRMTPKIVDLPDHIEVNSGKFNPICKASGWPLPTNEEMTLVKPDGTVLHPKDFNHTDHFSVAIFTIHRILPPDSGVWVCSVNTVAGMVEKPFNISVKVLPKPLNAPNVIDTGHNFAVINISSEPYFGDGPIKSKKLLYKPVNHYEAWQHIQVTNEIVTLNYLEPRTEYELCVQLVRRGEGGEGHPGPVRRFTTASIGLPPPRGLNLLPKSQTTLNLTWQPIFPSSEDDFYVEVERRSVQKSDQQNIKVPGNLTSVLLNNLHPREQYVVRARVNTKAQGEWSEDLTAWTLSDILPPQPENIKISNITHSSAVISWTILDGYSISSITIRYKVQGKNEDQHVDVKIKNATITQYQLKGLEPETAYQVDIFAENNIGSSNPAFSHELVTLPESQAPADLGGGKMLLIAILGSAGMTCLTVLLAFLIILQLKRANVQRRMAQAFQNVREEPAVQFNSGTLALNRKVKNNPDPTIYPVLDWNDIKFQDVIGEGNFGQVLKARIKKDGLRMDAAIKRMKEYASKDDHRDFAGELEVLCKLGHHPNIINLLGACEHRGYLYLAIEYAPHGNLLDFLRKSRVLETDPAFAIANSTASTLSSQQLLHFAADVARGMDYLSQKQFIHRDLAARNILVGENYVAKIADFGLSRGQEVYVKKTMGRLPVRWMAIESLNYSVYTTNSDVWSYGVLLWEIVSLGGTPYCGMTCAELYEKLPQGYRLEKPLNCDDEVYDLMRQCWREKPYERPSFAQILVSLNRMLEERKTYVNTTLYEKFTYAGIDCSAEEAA
# Outline: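 Recombinant human Tie2 kinase activity was read cell-free by fluorescence with electrophoretic mobility shift, 1 hour after dosing. The screen used 25 uM in duplicate, then concentration-response up to 50 uM. Signal loss was scored against DMSO.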
# [6] = biological target: rat Acetylcholinesterase (AChE), Ache (gene 83817) (UniProt P37136); experiment: NVS_ENZ_rAChE: NovaScreen (NVS) Enzymatic Assay for rat Acetylcholinesterase (AChE) (AID 2283233)
# Outline: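 Rat brain membrane acetylcholinesterase activity measured colorimetrically 0.33 h after compound addition, loss of signal relative to DMSO. Primary screen in duplicate at 25 uM; actives re-run as concentration-response with 50 uM top concentration.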
# [7] = biological target: Norway rat Vesicular Monoamine Transporter (VMAT2), neurotransmitter transporter, Slc18a2 (gene 25549) (UniProt Q01827); experiment: NVS_TR_rVMAT2: NovaScreen (NVS) Transporter Assay for Norway rat Vesicular Monoamine Transporter (VMAT2), neurotransmitter transporter (AID 2283376);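 note: actives lower the bound radioligand signal below the DMSO level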
# Chain of Norway rat Vesicular Monoamine Transporter (VMAT2), neurotransmitter transporter, Slc18a2 (gene 25549) (Q01827 whole entry, looked up): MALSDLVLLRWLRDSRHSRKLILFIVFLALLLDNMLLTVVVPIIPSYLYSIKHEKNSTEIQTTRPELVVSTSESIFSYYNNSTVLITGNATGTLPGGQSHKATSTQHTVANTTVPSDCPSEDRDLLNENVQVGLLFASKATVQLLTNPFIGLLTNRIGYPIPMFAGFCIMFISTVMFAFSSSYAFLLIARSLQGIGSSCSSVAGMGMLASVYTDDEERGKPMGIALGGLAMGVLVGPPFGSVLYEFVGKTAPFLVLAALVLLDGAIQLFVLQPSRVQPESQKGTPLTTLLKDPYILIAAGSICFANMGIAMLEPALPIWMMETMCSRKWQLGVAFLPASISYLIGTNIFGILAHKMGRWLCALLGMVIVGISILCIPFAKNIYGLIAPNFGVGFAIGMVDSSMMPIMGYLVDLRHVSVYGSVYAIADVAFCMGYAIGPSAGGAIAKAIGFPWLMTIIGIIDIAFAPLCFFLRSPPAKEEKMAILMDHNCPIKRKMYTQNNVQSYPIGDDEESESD
# Outline: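 Tissue: rat forebrain extract. Format: competitive radioligand binding, cell-free. Timepoint: 1 h. Readout: filter radiodetection/scintillation. Screen: 25 uM in duplicate, then concentration series for actives. Baseline: DMSO.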
# [8] = biological target: rat Monoamine Oxidase, MAO-B, Peripheral (MAOBP), Maob (gene 25750) (UniProt P19643); experiment: NVS_ENZ_rMAOBP: NovaScreen (NVS) Enzymatic Assay for rat Monoamine Oxidase, MAO-B, Peripheral (MAOBP) (AID 2283242)
# [9] = biological target: rat Oxytocin Receptor (OXT), Oxtr (gene 25342) (UniProt P70536); experiment: NVS_GPCR_rOXT: NovaScreen (NVS) G Protein-Coupled Receptor Assay for rat Oxytocin Receptor (OXT) (AID 2283330)
# Outline: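 Radioligand displacement on rat uterine membranes, 1 h incubation, filter-based scintillation counting. Chemicals were screened in duplicate at 25 uM, and those passing threshold were retested in concentration-response up to 50 uM. Loss of binding was fitted versus DMSO.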
# [10] = biological target: rat CYP1A2, Cyp1a2 (gene 24297) (UniProt P04799); experiment: NVS_ADME_rCYP1A2: NovaScreen (NVS) CYP450-related Enzyme Activity (ADME) Assay for rat CYP1A2 (AID 2283115)
# Chain of rat CYP1A2, Cyp1a2 (gene 24297) (P04799 whole entry, looked up): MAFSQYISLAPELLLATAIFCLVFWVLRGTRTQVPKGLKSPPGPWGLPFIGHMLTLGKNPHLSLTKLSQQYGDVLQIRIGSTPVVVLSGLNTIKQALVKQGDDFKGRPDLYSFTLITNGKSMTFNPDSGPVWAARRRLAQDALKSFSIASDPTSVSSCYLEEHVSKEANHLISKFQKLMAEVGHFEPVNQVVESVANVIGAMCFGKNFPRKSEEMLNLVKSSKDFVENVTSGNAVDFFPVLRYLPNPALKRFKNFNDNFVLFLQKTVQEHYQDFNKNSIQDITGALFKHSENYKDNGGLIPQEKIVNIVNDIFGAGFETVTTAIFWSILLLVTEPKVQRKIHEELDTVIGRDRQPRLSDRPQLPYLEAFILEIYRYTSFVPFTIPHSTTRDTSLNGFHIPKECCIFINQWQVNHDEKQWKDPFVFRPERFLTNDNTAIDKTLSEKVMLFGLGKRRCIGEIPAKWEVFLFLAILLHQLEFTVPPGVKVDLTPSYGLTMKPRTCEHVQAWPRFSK
# Outline: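 Cell-free recombinant rat enzyme with fluorogenic substrate, read by fluorescence intensity 1 hour after dosing. Loss of signal versus acetonitrile negative control; primary screen at 10 uM in duplicate, actives followed in concentration series.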
# PPP2CA (gene 5515) = PPP2CA (gene 5515) (UniProt P67775); experiment: NVS_ENZ_hPPP2CA: NovaScreen (NVS) Enzymatic Assay for human Protein Phosphatase 2 Aatalytic subunit Alpha (PPP2CA) (AID 2283199)
# Chain of PPP2CA (gene 5515) (P67775 whole entry, looked up): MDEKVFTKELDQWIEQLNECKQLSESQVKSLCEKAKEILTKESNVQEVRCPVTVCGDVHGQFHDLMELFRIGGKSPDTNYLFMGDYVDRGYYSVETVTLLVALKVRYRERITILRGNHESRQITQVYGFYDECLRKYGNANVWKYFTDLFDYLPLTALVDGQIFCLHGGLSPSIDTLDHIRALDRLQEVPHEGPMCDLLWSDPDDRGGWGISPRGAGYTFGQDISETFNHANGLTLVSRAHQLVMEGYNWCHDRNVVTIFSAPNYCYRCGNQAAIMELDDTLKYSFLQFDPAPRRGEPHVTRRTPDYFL
# Outline: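 Recombinant human PPP2CA with fluorescent substrate; product separated from substrate by electrophoretic mobility shift, read 1.33 h after dosing. Duplicate single-point at 25 uM, then singleton concentration-response up to 50 uM; loss of signal versus DMSO.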
# [11] = biological target: human Aurora Kinase A - serine/threonine-protein Kinase 6 (AurA), AURKA (gene 6790) (UniProt O14965); experiment: NVS_ENZ_hAurA: NovaScreen (NVS) Enzymatic Assay for human Aurora Kinase A - serine/threonine-protein Kinase 6 (AurA) (AID 2283142)
# Outline: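 Cell-free enzymatic assay with human Aurora A, 1 hour after dosing. Fluorescent substrate turnover detected after electrophoretic mobility shift separation of substrate and product. Screened at 25 uM, actives retested in concentration-response up to 50 uM.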
# [12] = test system: rat Monoamine Oxidase, MAO-A, Central (MAOAC), gene 29253; experiment: NVS_ENZ_rMAOAC: NovaScreen (NVS) Enzymatic Assay for rat Monoamine Oxidase, MAO-A, Central (MAOAC) (AID 2283243);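 note: potency refers to inhibition seen as signal drop below DMSO baseline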
# Outline: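 Rat brain tissue extract used as enzyme source in a cell-free radiometric assay, read by scintillation counting 1.5 hours after dosing. Loss of signal relative to DMSO baseline scored; primary screen at 25 uM in duplicate, actives followed up in concentration series.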
# [13] = biological target: rat CYP2C12, Cyp2c12 (gene 25011) (UniProt P11510); experiment: NVS_ADME_rCYP2C12: NovaScreen (NVS) CYP450-related Enzyme Activity (ADME) Assay for rat CYP2C12 (AID 2283119)
# Outline: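 Cell-free recombinant rat CYP2C12 activity read by fluorescence 0.5 h after dosing; loss of signal versus acetonitrile control. Primary screen in duplicate at 10 uM; actives then run in concentration-response format.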
# [14] = biological target: human IkappaB Kinase alpha (IKKa), CHUK (gene 1147) (UniProt O15111); experiment: NVS_ENZ_hIKKa: NovaScreen (NVS) Enzymatic Assay for human IkappaB Kinase alpha (IKKa) (AID 2283167)
# Outline: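 Cell-free recombinant human IKKa with fluorescent substrate, product separated by electrophoretic mobility shift; read 1 hour after dosing. Primary screen duplicate at 25 uM, actives then concentration-response up to 50 uM; loss of signal relative to DMSO.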
# [15] = biological target: human MET Proto-Oncogene, Receptor Tyrosine Kinase (MET), MET (gene 4233) (UniProt P08581); experiment: NVS_ENZ_hMet: NovaScreen (NVS) Enzymatic Assay for human MET Proto-Oncogene, Receptor Tyrosine Kinase (MET) (AID 2283180)
# Outline: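 Cell-free MET kinase assay using recombinant protein and fluorescent substrate, with mobility-shift separation; read 1 h after dosing. Primary duplicate at 25 uM; actives in singleton concentration-response to 50 uM maximum. Signal loss versus DMSO.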
# [16] = CCTE_Harrill_HTTr_Apoptosis_PRF_DMEM_12hr: (Pilot) CCTE's 12-hour Apoptosis Assessment for the High-Throughput Transcriptomics (HTTr) Platform, in MCF-7 cells cultured in phenol red-free DMEM + 10% charcoal-stripped fetal bovine serum, Harrill Lab (AID 2283985; active = hit-call score of the fitted dose curve at least 0.9, where 1 is the maximum; inactive = score below 0.9)
# Outline: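 MCF-7 cells in phenol red-free DMEM with 10% charcoal-stripped FBS, eight-point dilution series, 12 h exposure. Caspase-3/7 activation imaged by high content imaging with CellEvent Green reagent; bidirectional fit vs DMSO.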
# [17] = biological target: Voltage-dependent N-type calcium channel subunit alpha-1B (Rattus norvegicus) (UniProt Q02294); experiment: NVS_IC_rCaChN: NovaScreen (NVS) Ion Channel Assay for rat Calcium Channel, Type N (CaChN) (AID 2283317)
smiles,measurement,setting,value
CCCCCCCC(=O)O,AC50,[1],4.61 µM (active)
same,outcome,[2],inactive
same,outcome,[3],inactive
same,outcome,[4],inactive
same,outcome,[5],inactive
same,outcome,[6],inactive
CCc1ccc(O)c(C(C)(C)C)c1,outcome,[1],inactive
Cc1ccccc1Cl,AC50,[1],7.95 µM (active)
same,outcome,[7],inactive
Cc1occc1C(=O)Nc1ccc(C(=O)N2CCC(F)(F)/C(=C\C(=O)N3CCC(N4CCCCC4)CC3)c3ccccc32)cc1,AC50,[1],1.24 µM (active)
same,AC50,[8],9.05 µM (active)
same,AC50,[9],0.119 µM (active)
same,AC50,[7],5.73 µM (active)
c1ccc2sc(SN(C3CCCCC3)C3CCCCC3)nc2c1,outcome,[10],inactive
CC(C)CCCCCCCOC(=O)CCCCC(=O)OCCCCCCCC(C)C,AC50,[2],7.43 µM (active)
CCCCC(CC)COP(=O)(OCC(CC)CCCC)OCC(CC)CCCC (centres undefined),AC50,[2],32.7 µM (active)
CCCCC(CC)COC(=O)c1ccc(C(=O)OCC(CC)CCCC)cc1 (centres undefined),outcome,[2],inactive
CN1CCC[C@H]1c1cccnc1,outcome,[1],inactive
same,outcome,PPP2CA (gene 5515),inactive
CN(C)C(=O)NC1(c2ccccc2)CCN(CC[C@@]2(c3ccc(F)c(F)c3)CN(C(=O)c3ccccc3)CCO2)CC1,outcome,[1],inactive
same,outcome,[3],inactive
same,outcome,[11],inactive
same,outcome,[4],inactive
same,outcome,[5],inactive
CNNCc1ccc(C(=O)NC(C)C)cc1,outcome,[10],inactive
same,AC50,[12],18 µM (active)
COC(=O)c1ccccc1S(=O)(=O)NC(=O)Nc1nc(OC(F)F)cc(OC(F)F)n1,outcome,[13],inactive
same,outcome,[2],inactive
CSc1ccc(Oc2ccc(S(N)(=O)=O)cc2CN(C)C)cc1C,AC50,[1],8.72 µM (active)
same,outcome,[2],inactive
same,outcome,[4],inactive
CCCCCCC(C)OC(=O)CCCCC(=O)OC(C)CCCCCC (centres undefined),outcome,[10],inactive
CCN(CC)CCNc1ccc(CNC=O)c2sc3ccc(OC)cc3c(=O)c12,AC50,[1],1.41 µM (active)
same,AC50,[2],13.9 µM (active)
same,outcome,[3],inactive
same,outcome,[4],inactive
same,outcome,[14],inactive
same,outcome,[15],inactive
same,outcome,PPP2CA (gene 5515),inactive
same,outcome,[5],inactive
same,AC50,[6],15.7 µM (active)
same,AC50,[12],25 µM (active)
Nc1nc(Cl)nc2c1ncn2[C@H]1C[C@H](O)[C@@H](CO)O1,outcome,[1],inactive
same,outcome,[16],inactive
CCN(C(=O)c1cc(C)cc(OC[C@H](C)Nc2ccncc2)c1)C(C)C,AC50,[2],6.7 µM (active)
CC1=CC(=O)/C(=C(/C)O)C(=O)O1,AC50,[1],1.52 µM (active)
O=C=NCCCCCCN=C=O,AC50,[1],0.884 µM (active)
COC(=O)CCC(=O)OC,outcome,[1],inactive
same,outcome,[17],inactive
